Data: PubChem BioAssay
A number with no mark means an inactive call. The rule behind the calls is not given here.

molecular target: Pantothenate synthetase (Mycobacterium tuberculosis (strain ATCC 25618 / H37Rv)) (UniProt P9WIL5); test: Recombinant Mtb pantothenate synthetase (PanC) inhibitors, coupled enzyme, confirmatory (AID 375); details: coupled enzyme assay; at 10 µM, hits give high values;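 note: 0% = full reaction with vehicle and 100% = no enzyme background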
Sequence (P9WIL5 whole entry, looked up): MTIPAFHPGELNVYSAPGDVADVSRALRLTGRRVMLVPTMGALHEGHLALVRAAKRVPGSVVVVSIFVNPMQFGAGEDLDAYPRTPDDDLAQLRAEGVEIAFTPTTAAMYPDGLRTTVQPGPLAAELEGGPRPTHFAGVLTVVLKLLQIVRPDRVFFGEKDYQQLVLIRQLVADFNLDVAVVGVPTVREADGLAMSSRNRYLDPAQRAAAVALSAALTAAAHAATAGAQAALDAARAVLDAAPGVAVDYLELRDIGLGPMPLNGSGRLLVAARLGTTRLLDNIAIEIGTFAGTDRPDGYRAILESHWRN

| SMILES | inhibition [%] |
| --- | --- |
| CCOc1ccccc1NC(=O)CSc1nnc2c(CC)c(C)nc(N)n12 | 0 |
| CCOc1ccc(CSC(CC(=O)O)C(=O)O)cc1 (stereo not given) | 6 |
| CCOC(=O)CNC(=O)Cn1cnc2c(nnn2-c2cccc(Cl)c2)c1=O | 0 |
| CCOC(=O)c1cnc(C(C)(C)C)[nH]c1=O | 10 |
| O=C(NCc1cccs1)C(Cc1ccccc1)n1cccc1 (stereo not given) | 0 |
| O=C(NCCCN1CCCC1=O)C1CCN(S(=O)(=O)N2CCOCC2)CC1 | 0 |
| Cc1ccc(S(=O)(=O)Cn2nnnc2CN(Cc2ccco2)Cc2cccs2)cc1 | 0 |
| CCOC(=O)c1nnn(CC(=O)Nc2cccc(F)c2)c1C(=O)OCC | 3 |
| O=C(C1CCCN(S(=O)(=O)c2cccs2)C1)N1CCc2ccccc2C1 (stereo not given) | 9 |
| Cc1nonc1NC(=O)c1ccccc1Br | 1 |
| O=C(COc1ccc(F)cc1Br)N1CCc2ccccc21 | 10 |
| Cc1ccc(C)c(-c2nc3cc(N)ccc3o2)c1 | 0 |
| CN(C(=O)c1ccccc1Cl)c1ccccc1 | 2 |
| N#Cc1cnc2sc3ccccc3n2c1=N | 3 |
| CC(C)=CCCC(C)NC(=O)NC1CCCCC1 (stereo not given) | 0 |
| Cc1cc(C(=O)N2CCN(C(c3ccccc3)c3ccccc3)CC2)no1 | 3 |
| O=C(CCC(=O)c1cccs1)NCc1ccccc1 | 0 |
| CC(C)CN1C(=O)c2ccc(C(=O)Nc3nccs3)cc2C1=O | 0 |
| CCn1cc(C(=O)NC2CCc3ccccc32)c(=O)c2ccc(C)nc21 (stereo not given) | 0 |
| CN(CCc1ccccn1)C(=O)CCNC(=O)Cn1cnc2ccccc2c1=O | 1 |

| SMILES | inhibition [%] |
| --- | --- |
| CN(CC(O)COCc1cccs1)C1CCCCC1 (stereo not given) | 1 |
| O=C(NC1CCCC1)c1cc(-c2cccs2)on1 | 6 |
| CCCn1nnnc1SCC(=O)c1ccc2c(c1)OCCO2 | 11 |
| COc1ccc(C(C)(C)C)cc1NC(=O)Nc1ccc2c(c1)OCO2 | 5 |
| Cn1nc(C(C)(C)C)cc1C(=O)NCc1ccc(N2CCCC2=O)cc1 | 0 |
| Clc1cccc(-c2nnc(-c3ccccc3)o2)c1 | 0 |
| CCOc1nc(NCCC2=CCCCC2)nc(N2CCOCC2)n1 | 0 |
| CCCn1c(N)c(C(=O)CSc2nnc(Cc3ccccc3)o2)c(=O)n(C)c1=O | 2 |
| COc1ccc(N2CCN(Cc3cc(=O)oc4cc(C)c(Cl)c(C)c34)CC2)cc1 | 6 |
| Cc1cccc(CCNC(=O)CCc2nc(-c3ccccc3F)no2)c1 | 0 |
| Cc1c(C(=O)O)c(-c2ccccc2)nn1-c1ccccc1 | 2 |
| CC(=O)c1c(OC(=O)c2ccco2)c2ccccc2n1C | 0 |
| COc1cc(OC)c(C(=O)Nc2ncn[nH]2)cc1OC | 0 |
| CCN1CCN(c2nc3c(c(=O)n(C)c(=O)n3C)n2CCSc2ncccn2)CC1 | 0 |
| Cc1nnc(SCC(=O)Nc2ccc(Br)cn2)[nH]c1=O | 1 |
| Cc1ccnc(N2CCN(C(=O)CSc3nc4ccccc4nc3N3CCCCC3)CC2)c1 | 1 |
| CC(=O)/C(C[N+]1(C)CCCCC1)=N\O | 3 |
| CCOC(=O)CSc1nc2cc(C(=O)NCc3ccco3)ccc2c(=O)n1C1CCCCC1 | 0 |
| COc1cc(-c2nc(S(=O)(=O)c3ccccc3)c(N3CCOCC3)o2)cc(OC)c1OC | 8 |
| CC(=O)Nc1c(Cl)n(C(C)=O)c2ccccc12 | 7 |
